Screening data: PubChem, several laboratories
NALP3 yeast inh – NALP3 inflammasome inhibitors in reconstituted yeast, primary screen, luminescence, uHTS | actives 0.39% (n = 330,000) | AID 2825, 2010 | inhibition, % at 10 µM | Yeast reconstituted NLRP3/ASC/caspase-1, beta-gal luminescence, 24 h;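 active = inhibition of 50% or more; inactive = inhibition below 50%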;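 note: plate controls were induced DMSO wells for no effect and uninduced yeast grown without galactose for full effect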
tim10-1 inh – growth inhibitors of tim10-1 mutant yeast, primary screen, luminescence, uHTS; S. cerevisiae tim10-1 ts strain growth, BacTiter-Glo, 24 h; inhibition, % at 20 µM; actives 2.2% (n = 330,000);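 active = inhibition of at least 40%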;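 note: mutant grown at 25 °C; 0% = DMSO wells with yeast and 100% = wells holding no yeast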
PfHsp90 yeast 2 – growth inhibition of PfHsp90-expressing yeast, primary screen, antimalarial PfHsp90 inhibitor project, S. cerevisiae, BacTiter-Glo luminescence, single point, set 2; BacTiter-Glo ATP, 48 h; yeast lacking PDR1 and PDR3 efflux regulators; AID 504621, 2011; actives 0.32% (n = 310,000); inhibition, % at 9.4 µM;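 active = every replicate shows inhibition above about 80%, whatever the replicate mean, limit read from the data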;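 note: 0% = DMSO neutral controls and 100% = 20 µM radicicol positive controls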
NALP1 yeast inh – NALP1 inflammasome inhibitors in reconstituted yeast, colorimetric, S. cerevisiae, triplicate retest; S. cerevisiae NALP1/ASC/caspase-1 growth, X-gal OD620, 72 h; inhibition, % at 10 µM; actives 0.61% (n = 280,000); in the data active = inhibition mostly above about 24%, no sharp cut-off; inactive = mostly below about 32%
TIM10 inh – growth inhibitors of isogenic TIM10 control yeast, primary screen, counter-screen for tim10-1 yeast inhibitor project, luminescence, uHTS | AID 463195, 2010 | actives 1.4% (n = 330,000) | inhibition, % at 10 µM | S. cerevisiae TIM10 strain growth, BacTiter-Glo luminescence, 24 h;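 active = inhibition of 40% or more at the single tested concentration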;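 note: wild-type TIM10 isogenic control strain grown at permissive 25 °C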
tim23-1 inh – growth inhibitors of tim23-1 mutant yeast, primary screen, luminescence, uHTS. S. cerevisiae tim23-1 growth, BacTiter-Glo luminescence, 24 h. actives 1.3% (n = 330,000). inhibition, % at 20 µM;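 active = growth inhibition of the mutant yeast at or above 50%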;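 note: temperature-sensitive mutant grown at 25 °C; plate controls were DMSO-treated mutant yeast for no effect and medium wells lacking yeast for full effect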
TIM10 conf – growth inhibitors of wild-type TIM10 yeast, confirmation, counter-screen for tim10-1 synthetic lethality project, single concentration, luminescence, S. cerevisiae. AID 463215, 2010. S. cerevisiae tim10 strain growth, BacTiter-Glo luminescence, 24 h. shares compounds with TIM10 inh. inhibition, % at 10 µM. actives 63% (n = 4,600);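 active = inhibition of yeast growth at or above a set limit in either of two replicates at 10 µM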;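 note: this counterscreen used the strain with wild-type TIM10; 0% = yeast with DMSO and 100% = medium wells lacking yeast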
The depositor's hits bear a star; x = not tested or not shown. A selection: hits, their analogues and other compounds. The true share with any hit is near 4.1%.

SMILES	NALP3 yeast inh	tim10-1 inh	PfHsp90 yeast 2	NALP1 yeast inh	TIM10 inh	tim23-1 inh	TIM10 conf
CCc1nnc(NC(=O)COc2ccccc2[N+](=O)[O-])s1	12.9	6.7	-4.0	5.6	40.1*	12.9	-2.8
Cc1c(C(=S)Nc2ccccc2)cnn1-c1ccc([N+](=O)[O-])cc1	40.2	38.3	15.6	19.1	42.8*	44.4	-0.8
COc1ccc(-c2csc(NC(=O)CSCc3c(C)noc3C)n2)cc1OC	-8.7	15.7	-2.7	15.8	9.8	20.5	x
Cc1ccc(C(=O)c2oc3ccccc3c2N)cc1	21.6	33.1	-28.2	-0.2	47.5*	8.5	28.6
Cc1ccc(Cc2cnc(NC(=O)c3ccco3)s2)cc1	22.2	-4.0	-47.4	14.2	40.0	43.8	39.9*
CCN(c1ccccc1)S(=O)(=O)c1ccc(C(=O)N2CCN(c3ccccc3)CC2)cc1	26.2	-4.8	x	x	3.4	18.5	x
CSC1=NC(=O)/C(=C/c2ccc(SC)cc2)S1	16.5	24.0	x	14.5	48.8*	23.8	20.8
COc1ccccc1/C=C/C(=O)NC(=S)N1CCN(C)CC1	10.9	10.7	9.1	2.2	-4.0	-4.2	x
O=C(c1ccc(CNS(=O)(=O)c2ccc(Br)cc2)cc1)N1CCCCCC1	-1.5	25.1	-33.1	-7.7	-1.0	17.0	x
COc1ccc(C2=NN(c3ccccc3)C(c3cn(CCC(=O)O)nc3-c3ccccc3)C2)cc1 (stereo not given)	-3.4	19.2	27.4	-11.2	27.2	18.5	x
CC(CC(=O)NCCc1ccc(F)cc1)c1ccccc1 (stereo not given)	25.1	14.8	-19.2	7.3	2.8	-0.5	x
CCN(CC)C(=O)CSc1nc2cc(S(=O)(=O)N3CCOCC3)ccc2n1CC	12.3	6.2	2.6	17.6	4.5	5.8	x
Cc1nn(Cc2c(F)c(F)c(F)c(F)c2F)c(C)c1NC(=O)c1ccc(COc2ccccc2Cl)cc1	x	x	18.1	-26.2	x	x	x
C=CCN(c1ccccc1)S(=O)(=O)c1cccc(C(=O)NCC(c2cccs2)N2CCOCC2)c1 (stereo not given)	11.9	16.2	1.5	x	4.0	23.7	x
N#Cc1ccccc1S(=O)(=O)N1CCN(CC(=O)Nc2ccccc2C(=O)NC2CC2)CC1	13.8	-8.9	19.5	x	-10.6	-2.6	x
N#C/C(=C\c1ccc(OCC(N)=O)cc1)C(=O)NC1CC1	16.9	-14.0	5.4	-11.3	-0.8	-4.1	x
COc1ccc(C2=NNC(c3ccco3)=Nc3ccc(F)cc32)cc1	20.6	15.7	-9.8	9.8	9.7	37.4	x
O=C(O/N=C1/CCCc2occc21)c1ccc(Cl)cc1Cl	0.9	22.8	-5.9	x	44.2*	13.9	38.1*
CN(C)CCCN(C(=O)c1ccc(S(=O)(=O)N(C)Cc2ccccc2)cc1)c1nc2cc3c(cc2s1)OCO3	21.0	37.0	-29.8	21.0	19.2	18.4	x
CCOC(=O)N1CCC(NC(=O)C2CCN(S(=O)(=O)c3ccc4c(c3)oc(=O)n4C)CC2)CC1	15.0	-4.5	-2.7	-3.6	-2.9	5.8	x
COc1cccc(Nc2nc(-c3cccc(N4C(=O)c5ccccc5C4=O)c3)cs2)c1	13.5	22.1	-1.1	11.0	20.5	14.5	x
COC(=O)C1=C(C)N(c2ccc(C)c(C)c2)/C(=C/c2cccs2)C1=O	18.8	23.0	-3.9	9.6	50.2*	39.9	46.6*
O=C(NCc1ccccn1)c1cc(S(=O)(=O)N2CCCCC2)ccc1Cl	-0.3	20.5	10.3	x	10.2	24.9	x
COc1cc(OC)cc(-c2nc3ccccc3c(=O)o2)c1	17.0	6.4	1.2	-76.4	0.7	2.0	x
CCOc1ccc(NS(=O)(=O)c2coc(C(N)=O)c2)cc1	2.0	4.2	x	14.4	3.5	0.0	x
SMILES	NALP3 yeast inh	tim10-1 inh	PfHsp90 yeast 2	NALP1 yeast inh	TIM10 inh	tim23-1 inh	TIM10 conf
O=C(c1ccccc1Cl)N(C(=O)c1ccccc1Cl)c1nccc(-c2cccs2)n1	5.7	27.3	-31.3	28.2	41.8*	28.4	10.2
CC(OC(=O)C1CCN(S(=O)(=O)c2ccc(F)cc2)CC1)C(=O)NC1CCCCC1C (stereo not given)	11.0	12.5	-8.3	x	9.0	13.4	x
O=C(c1ccccc1)c1ccc[nH]1	x	x	2.5	x	x	x	x
CCCCn1c(N)c(N(CCC(C)C)C(=O)c2c(C)noc2C)c(=O)[nH]c1=O	19.0	7.9	x	x	5.7	-1.4	x
Cc1ccc(S(=O)(=O)N2CCSC2=Nc2ccccc2)cc1	4.1	7.5	x	x	5.2	-6.2	x
O=C(O)c1nnn(-c2cc(C(F)(F)F)cc(C(F)(F)F)c2)c1-c1ccccc1	-7.1	0.4	-4.3	11.2	41.4*	5.2	12.3
O=C(CCNC(=O)C1CCN(S(=O)(=O)c2ccccc2)CC1)NCCc1cccc(F)c1	0.8	4.8	13.2	-18.7	-0.8	-3.9	x
c1ccc2cc(CSCc3nc4ccccc4[nH]3)ccc2c1	25.3	35.3	28.7	46.7	53.4*	47.5	-6.0
CC1Cc2ccccc2N1C1=NS(=O)(=O)c2ccccc21 (stereo not given)	-0.4	28.1	0.6	-10.6	41.8*	31.0	10.3
O=[N+]([O-])c1cc(C(F)(F)F)ccc1NCCCCNS(=O)(=O)c1ccc(Cl)cc1	-5.2	10.2	-29.4	22.6	-6.2	12.7	x
CCN(C(=O)COC(=O)/C=C/c1c(C)nn(-c2ccccc2)c1C)C1CCS(=O)(=O)C1 (stereo not given)	5.8	7.3	10.0	x	-3.5	11.5	x
Cc1ccsc1/C=N\NC(=O)c1ccc2c(c1)OCO2	6.3	0.1	x	-2.1	42.6*	35.2	27.5
Cc1ccc(NC(=S)NCCC(c2ccccc2)c2ccccc2)c(C)c1	15.6	20.5	-44.2	16.1	48.7*	19.9	33.0*
CC(=O)c1c(C(C)=O)c(C)n(NC(=O)c2cccnc2)c1C	17.3	9.1	7.7	10.4	89.0*	13.6	7.4
O=C1c2ccccc2C(=O)C1c1nccc2ccccc12	15.2	6.0	11.7	-8.9	49.4*	20.7	46.6*
COc1cc(C(=S)N2CCN(c3cccc(Cl)c3)CC2)ccc1O	-27.1	24.2	-31.5	-10.0	41.4*	40.1	46.2*
CC(C)C(=O)Nc1ncc(Cc2ccc(Cl)cc2)s1	16.4	39.0	-5.9	-0.6	47.1*	37.9	33.9*
C=CCNc1nc(N)c([N+](=O)[O-])c(Nc2ccccc2OC)n1	20.7	34.1	-19.3	3.4	40.9*	30.8	69.2*
O=C(CSc1ccc(-c2ccccc2)nn1)c1cccs1	-47.8	21.3	-95.0	16.7	40.9*	10.5	16.2
O=C(N/N=C/c1sc(=O)n(-c2ccccc2)c1Cl)c1ccccc1	5.6	30.9	10.4	33.9	42.0*	48.4	21.8
Cc1ccc(S(=O)(=O)N2CCCCC2)cc1NC(=O)CNc1ccc(C(F)(F)F)cc1	3.0	8.0	x	x	2.3	19.1	x
